Holding throughout (format): functional
The target of test [1] is Solute carrier family 2, facilitated glucose transporter member 1 (Homo sapiens) (UniProt P11166). The test is described as follows: ST_JUDE_LEISH: Cytotoxicity at 2uM final concentration against transgenic Leishmania Mexicana promastigotes LmGLUT1 that are glucose transport deficient and complemented with the human glucose transporter GLUT1. Activity is measured by DNA content using SYBR green in vitro.

The target of test [2] is Hexose transporter 1 (Plasmodium falciparum) (UniProt O97467). The test is described as follows: ST_JUDE_LEISH: Cytotoxicity at 2uM final concentration against transgenic Leishmania Mexicana promastigotes LmPfHT that are glucose transport deficient and complemented with the Plasmodium falciparum hexose transporter. Activity is measured by DNA content using SYBR green in vitro.

Test [3] deals with Glucose transporter (Leishmania mexicana) (UniProt O61059). The test can be described thus: ST_JUDE_LEISH: Cytotoxicity at 2uM final concentration against transgenic Leishmania Mexicana promastigotes LmGT2 that are glucose transport deficient and complemented with the L. Mexicana glucose transporter 2. Activity is measured by DNA content using SYBR green in vitro.

This passage reports inhibition results from ChEMBL document CHEMBL3433997, “St. Jude Leishmania screening dataset” (2016).

Sequence of Solute carrier family 2, facilitated glucose transporter member 1 (Homo sapiens) (P11166 whole entry): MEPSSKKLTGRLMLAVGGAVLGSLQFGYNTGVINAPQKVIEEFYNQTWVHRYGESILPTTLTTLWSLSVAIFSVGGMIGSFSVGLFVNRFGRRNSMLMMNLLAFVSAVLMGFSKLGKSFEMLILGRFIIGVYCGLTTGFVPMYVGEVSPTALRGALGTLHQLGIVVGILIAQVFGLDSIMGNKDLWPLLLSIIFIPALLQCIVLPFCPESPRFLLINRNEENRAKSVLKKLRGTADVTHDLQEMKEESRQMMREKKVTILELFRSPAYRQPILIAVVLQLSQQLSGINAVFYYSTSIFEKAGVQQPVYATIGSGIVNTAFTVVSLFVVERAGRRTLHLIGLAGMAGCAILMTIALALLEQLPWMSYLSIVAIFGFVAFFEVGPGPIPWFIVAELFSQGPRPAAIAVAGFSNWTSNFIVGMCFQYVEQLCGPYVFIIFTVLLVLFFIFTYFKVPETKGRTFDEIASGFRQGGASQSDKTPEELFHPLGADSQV

In general, inhibition refers to the relative decrease from the control value, in per cent. As for `O=C(Nc1ccccc1)Nc1ccc(-n2ccc(C(F)(F)F)n2)cc1`, the results for the inhibition in test [1], in test [2] and in test [3] were 2.55%, 2.63% and -0.06%, respectively.
As for `Cn1cncc1CCCN(Cc1ccc(-c2ccc(C(F)(F)F)cc2)cc1)C(=O)Cn1c(CCc2cccc(F)c2F)cc(=O)c2cccnc21`, the inhibition turned out to be 2.28% in test [1], 2.54% in test [2] and 1.5% in test [3].
As to `ON=C(c1nc2ccccc2[nH]1)c1nc2ccccc2[nH]1`, the inhibition in test [1] is -0.84%; in test [2], -0.51%; in test [3], 0.76%.
The like results for `Nc1nc(N)c2c(Oc3cccc4ccccc34)cccc2n1` were, in that order, 4.57%, 2.3% and 3.17%.
For the compound `CCN(CC)CCNc1ccc(Nc2ccnc3cc4ccccc4cc23)cc1`, the results for the inhibition in test [1], in test [2] and in test [3] were 0.35%, -0.38% and 3.92%, respectively.
`O=C(c1ccccc1NN=C1C(=O)N(c2ccccc2)N=C1c1ccccc1)N1CCOCC1`: the inhibition in test [1] was -1.67%; in test [2], 1.67%; in test [3] it was 8.03%.
Take `COc1cc2nc(NCCc3ccccc3)nc(NCc3cnn(C)c3C)c2cc1OC`: the inhibition in test [1] worked out at 9.47%; in test [2], 8.36%; in test [3], 7.1%.
The like results for `C=CCn1c(=N)c(C(=O)NC2CCCCC2)cc2c(=O)n3cccc(C)c3nc21` were, in that order, 11.3%, 15.2% and 4.5%.
For the compound `CN(C)CCn1cc(C(=O)c2cc(Cl)ccc2O)cc1-c1nc2ccccc2c(=O)[nH]1`, the inhibition in test [1] was 0.7%; in test [2], -0.71%; in test [3], -2.96%.
The like results for `Brc1ccccc1CNc1ccnc(NCCn2ccnc2)n1` were, in that order, -0.91%, 0.05% and 0.03%.
The matching figures for `CC(Sc1nc2sccc2c(=O)n1C)C(=O)Nc1ccc2c(c1)OCO2` (configuration not stated): 4.94%, 5.47% and 3%.
The like results for `N#Cc1ccc(-c2ccc(C(=O)NCCCCN3CCC(c4cc(Br)c5c(c4OCC(N)=O)CCCC5)CC3)cc2)cc1` were, in that order, 2.88%, 1.24% and -0.04%.
In the case of `COc1ccc2nccc([C@@H](O)CNCCCN(C)CCOc3cc(F)cc(F)c3)c2c1`, the inhibition in test [1] came to 6.85%; in test [2], 7.45%; in test [3], 6.99%.
In the case of `Cc1ccc(O)cc1Nc1ccnc2ccc(-c3csc(CNCCN4CCOCC4)n3)cc12`, the inhibition in test [1] worked out at 3.28%; in test [2], 2.25%; in test [3] it was 1.59%.
In the case of `CN(C)CCOc1cc(NC(=O)Nc2ccc(-c3ccncc3)c(Cl)c2)ccc1I`, the results for the inhibition in test [1], in test [2] and in test [3] were 2.24%, 1.09% and 1.54%, respectively.
On to `CC1(C)N=C(NC(=O)Nc2ccc([N+](=O)[O-])cc2)N=C(N)N1OCc1cccc2ccccc12`, for which the inhibition in test [1] amounted to 2.41%; in test [2], 4.36%; in test [3] it was 5.77%.
The like results for `c1ccc(CNCCn2c(-c3ccc4c(c3)CCO4)nc3c(N4CCCC4)cccc32)cc1` were, in that order, 11.7%, 8.74% and 6.86%.
`OCCN1CCN(Cc2ccc(-c3ccc(-c4nc5cc(F)ccc5[nH]4)cc3)cc2)CC1`: the values for the inhibition in test [1], in test [2] and in test [3] were 8.49%, 6.23% and 3.78%, respectively.
The like results for `Nc1nc(N)c2c(ccc3ccccc32)n1` were, in that order, 14.7%, 28.9% and 19%.
The matching figures for `CCNc1cc(C)nc(Nc2ccc(NS(=O)(=O)c3cc(OC)ccc3OC)cc2)n1`: 16.8%, 12.1% and 5.24%.
With `O=C(Nc1ccc(-c2ccccc2)cc1)Nc1cccc(Cn2ncc(N3CCNCC3)c(Cl)c2=O)c1`, the inhibition is -0.79% in test [1], 1.65% in test [2] and 6.76% in test [3].
The matching figures for `COc1ccc2nccc(N3CCC(O)(CCNCc4ccc5c(n4)NC(=O)CS5)CC3)c2n1`: 7.13%, 8.14% and 7.92%.
As for `Cc1cc(OCCCN2CCC(NS(=O)(=O)c3cccc(Br)c3)CC2)c2ccccc2n1`, the inhibition in test [1] came to 10.9%; in test [2], 9.48%; in test [3], 9.99%.
With `c1cc(CNCC2CCCO2)cc(-c2ccc(-c3nc4ccccc4[nH]3)s2)c1` (configuration not stated), the inhibition was 0.61% in test [1], -3.37% in test [2] and -0.92% in test [3].
The like results for `CN(C)Cc1ccc(-c2ccc3c(Nc4ccc(Oc5ccccc5)cc4)ccnc3c2)o1` were, in that order, 0.83%, 0.83% and 2.26%.
Take `CC[C@H]1CN2CCc3cc(OC)c(OC)cc3[C@@H]2C[C@@H]1CC1=NCCc2c1[nH]c1ccc(OCc3ccccc3)cc21`: the inhibition in test [1] worked out at 0.63%; in test [2] it was 0.59%; in test [3], 2.89%.
The like results for `CCOC(=O)NC1=NC(C)(C)N(OCc2cccc3c2ccc2ccccc23)C(NC(=O)OCC)=N1` were, in that order, 10.7%, 11.1% and 10.3%.
The like results for `CCCCN(C(=O)c1ccccc1C)c1nnc(-c2ccccc2C)s1` were, in that order, 2.08%, 1.53% and -0.2%.
The like results for `COc1cc(-c2ccccc2)ccc1C(=O)Nc1ccc2c(c1)N(C)CCC2` were, in that order, 4.93%, 2.53% and 3.05%.
As to `CC1(C)NC(N)=NC(=N)N1OCCCOc1cccc2ccccc12`, the inhibition in test [1] stood at 54.8%; in test [2] it was 61.1%; in test [3], 45.4%.
The like results for `CCCCn1c(Sc2ccc(C#N)c([N+](=O)[O-])c2)nnc1-c1cccc(Cl)c1` were, in that order, 4.8%, 6.03% and 5.83%.
For the compound `Cc1onc(-c2ccc(Cl)cc2)c1-c1ccnn1S(=O)(=O)c1ccc(Cl)cc1`, the inhibition in test [1] was -0.16%; in test [2], 4.29%; in test [3], 1.91%.
`C[C@@H](Oc1cc(-n2cnc3ccc(NC(=O)NC(C)(C)C)cc32)sc1C(N)=O)c1ccccc1Cl`: the inhibition in test [1] was 4.54%; in test [2], 3.45%; in test [3], 2.98%.
With `CCCOc1ccc(CCNCCCCNCCc2ccc(OCCC)c3ccccc23)c2ccccc12`, the values for the inhibition in test [1], in test [2] and in test [3] were 101%, 99.1% and 105%, respectively.
